Data taken from PubChem BioAssay AID504725 (Broad Institute, 2011).
Measured potencies and affinities stand elsewhere.

molecular target: KSHV LANA C-terminal domain (residues 932-1162) binding to LBS DNA (UniProt O40947); experiment: inhibitors of C-LANA binding to LBS DNA, dose response, biochemical, fluorescence polarization, cherry-picked samples (AID 504725); settings: MBP-C-LANA / FAM-LBS DNA fluorescence polarization, percent change from plate compound-well median; series mostly up to 35 µM; activity change, negative = inhibition: at the top concentration

Activity change, negative = inhibition, inactive:
Cc1ccc(S(=O)(=O)/N=C2/C=C(Sc3ncn[nH]3)C(=O)c3ccccc32)cc1 -4.55%
O=C(OCc1ccccc1)N1C=CC2CC1c1c(Cl)cccc12 (stereo not drawn) 0.553%
O=C(NCc1cccnc1)C(=O)C1C(=O)Nc2ccccc21 (stereo not drawn) 1.28%
CC(C)c1ccc(NC(=O)Cn2c(=O)oc3cccnc32)cc1 1.09%
C=CCNC(=O)c1cn(CC)c2cc(N3CCN(C(=O)c4ccco4)CC3)c(F)cc2c1=O 4.41%
COc1ccc(OC2CCN(S(=O)(=O)c3ccc(OC)cc3)CC2)cc1 -1.17%
O=S(=O)(O)c1cccc2cccc(Nc3ccccc3)c12 -0.146%
Cn1c2ccccc2c2cnn(CC(=O)Nc3cccc(F)c3)c(=O)c21 -5.89%
COc1ccc(C)cc1NC(=O)C(OC(=O)c1cnccn1)c1ccccc1 (stereo not drawn) -8.66%
O=C(/C=N/NC(=O)c1ccc(Cl)cc1Cl)c1ccccc1 2.06%
CN(C)/C=N/c1nc2nccc(-c3ccc(Cl)cc3)n2n1 5.16%
CN(c1ccccc1)S(=O)(=O)c1cccc(NS(=O)(=O)c2cccc(C(=O)O)c2)c1 2.38%
O=C1c2ccccc2C(Nc2ccc3c(c2)OCCO3)N1Cc1ccc2c(c1)OCO2 (stereo not drawn) 2.85%
CCOC(=O)c1c(C)n(C)c2ccc(OCCN(C)C)cc12 -3.37%
Cc1sc2nnn(CC(=O)N3CCN(C(=O)c4ccco4)CC3)c(=O)c2c1C -1.77%
O=S(=O)(O)c1cc(O)c2cc(Nc3ccccc3)ccc2c1 -17.8%
Cc1ccc(NC(=O)CN2C(=O)N/C(=C/c3cc(C)n(-c4ccc(C(=O)O)cc4)c3C)C2=O)cc1 -8.71%
CCOC(=O)c1sc(NC(=O)CSC(=S)N2CCN(C)CC2)nc1C -1.51%
COc1ccc(/C=C/C(=O)NC(=S)Nc2ccc(S(N)(=O)=O)cc2)cc1 -5.56%
Cc1nc2c(=O)[nH]c(=S)[nH]c2[nH]c1=O -11.5%
C=CC[C@@H](CC(=O)N(CCO)Cc1ccccc1)C(=O)NC[C@H](OC(=O)[C@@H](CC=C)CC(=O)OC(C)(C)C)c1ccccc1 -12.1%
CCN(Cc1ccccc1)S(=O)(=O)c1cc2[nH]c(=O)c(=O)[nH]c2cc1C -5.2%
C=CCn1c(C)cc(-c2csc(NC(=O)CCc3nc4ccccc4c(=O)[nH]3)n2)c1C 0.228%
CC(Sc1ncccn1)C(=O)NNC(=O)c1cccc(Cl)c1 (stereo not drawn) -2.31%
O=C(Nc1ccc2c(c1)OCO2)N1CCCc2ccccc21 1.73%
O=C(c1ccc2c(c1)CCN2S(=O)(=O)c1ccccc1)N1CCN(c2ccc(F)cc2)CC1 0.518%
COc1ccc(-c2nc(C(=O)O)cs2)cc1OC 2.06%
COc1ccc2[nH]c3c(C)c4cc[n+](C)cc4c(C)c3c2c1 128%
COc1c2c(nc3occc13)C(CCC(C)(C)O)(OC)C(O)CC2 (stereo not drawn) -3.02%
COC(=O)c1ccc(OCC(O)CN2CCC(C)CC2)cc1 (stereo not drawn) -1.1%
Cn1c(N)c(C(=O)COC(=O)c2ccc(Cl)c(S(=O)(=O)N3CCCC3)c2)c(=O)n(C)c1=O -4.06%
Cn1c(=O)c2c(nc(SCC(=O)NCc3ccc4c(c3)OCO4)n2Cc2ccc(Cl)cc2)n(C)c1=O 2.38%
O=C(O)CCN1C(=O)/C(=C\c2ccc(-c3nc4ccccc4s3)o2)SC1=S -1.43%
O=C(/C=C/c1ccco1)Nc1ccccc1C(=O)Nc1cccc(C(=O)O)c1 -17%
O=C(CSc1nc2ccccc2[nH]1)Nc1cccc(S(=O)(=O)N2CCOCC2)c1 -1.75%
COc1ccc(NC(=O)CN(C)CC(=O)Nc2ccc(N3CCOCC3)cc2)c([N+](=O)[O-])c1 -0.918%
COC(=O)C1=C(N)OC2=C(C(=O)CCC2)C1c1cccs1 (stereo not drawn) -1.63%
COc1ccc(C(=O)N/N=C/c2ccc(OC)c(COc3ccccc3)c2)cc1 1.35%
